Source: PubChem
Only a selection was taken, and hits are over-represented in it overall.
Cruzain noTriton: cruzain (T. cruzi) inhibition without detergent. P25779. purified cruzain, Z-FR-AMC fluorescence, no detergent. Potency, µM, inactives show max response, negative = inhibition, most hits filed as inhibitors. 200,000 tested, 2.3% active;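 note: plate controls were enzyme without inhibitor for no effect and buffer without enzyme for full effect; nearly all actives have a fitted effect of over 40% in size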
Target sequence (P25779 123-467 limits assumed): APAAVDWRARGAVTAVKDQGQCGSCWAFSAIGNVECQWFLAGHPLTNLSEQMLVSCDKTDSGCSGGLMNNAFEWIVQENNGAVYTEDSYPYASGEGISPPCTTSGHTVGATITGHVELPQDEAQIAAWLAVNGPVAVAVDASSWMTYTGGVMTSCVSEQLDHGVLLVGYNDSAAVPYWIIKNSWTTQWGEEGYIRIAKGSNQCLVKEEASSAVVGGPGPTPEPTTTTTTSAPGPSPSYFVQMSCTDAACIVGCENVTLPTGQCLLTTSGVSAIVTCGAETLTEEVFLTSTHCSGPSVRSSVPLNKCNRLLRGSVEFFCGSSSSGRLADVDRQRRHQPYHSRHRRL
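Purified cruzain at 1.5 nM, pre-incubated 15 min with compound at room temperature in 100 mM sodium acetate pH 5.5, 5 mM DTT, 0.00005% Triton X-100. Reaction started with 2 uM Z-FR-AMC; AMC fluorescence increase over 60 s gives rate.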
FBPA Giardia inh: inhibitors of Giardia lamblia fructose-1,6-bisphosphate aldolase. purified Giardia FBPA. A8B2U2. Potency, µM (series often up to 59.6 µM), for inactives: at the top dose activity, negative = inhibition, actives largely listed as inhibitors. AID 2451. 290,000 tested, 0.71% active; note: nearly all actives have a fitted effect of over 55% in size
Target sequence (A8B2U2 whole entry, looked up): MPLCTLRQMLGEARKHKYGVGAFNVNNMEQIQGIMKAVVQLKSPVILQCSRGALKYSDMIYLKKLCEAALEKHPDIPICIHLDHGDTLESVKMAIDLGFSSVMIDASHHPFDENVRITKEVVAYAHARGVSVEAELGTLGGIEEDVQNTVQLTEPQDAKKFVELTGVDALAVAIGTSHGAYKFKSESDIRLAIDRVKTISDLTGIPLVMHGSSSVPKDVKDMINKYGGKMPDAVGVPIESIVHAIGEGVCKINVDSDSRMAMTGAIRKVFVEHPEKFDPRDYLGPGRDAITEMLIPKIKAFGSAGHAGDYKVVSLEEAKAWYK
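40 nM FBPA preincubated 10 min at RT with compound (up to 57.5 uM final), then substrate plus GAPDH/TPI/NAD/arsenate coupling and diaphorase/resazurin added. Fluorescence read after 20 min at RT, 525/598 nm.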
Cruzain Triton: blocks cruzain activity in presence of Triton detergent; P25779; purified cruzain, Z-FR-AMC fluorescence, 0.01% Triton; Potency, µM, inactives show max response, negative = inhibition, actives largely listed as inhibitors; 200,000 tested, 0.43% active;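 note: plate controls were neutral wells for no effect and buffer without enzyme for full effect; nearly all actives have a fitted effect of over 40% in size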
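Cruzain (1.5 nM) preincubated 15 min at RT with compound in 100 mM sodium acetate pH 5.5, 5 mM DTT, 0.01% Triton X-100. Reaction started with 2 uM Z-FR-AMC; AMC fluorescence (ex 360/em 450 nm) change over 60 s gave rate.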
Starred values were filed as active, the others as inactive; u = inconclusive; x = not tested or not shown; ! = not confirmed by another sample; [ ] = remark or other dose. Calls come from the whole dose curve; as a rule, active = well fitted curve in the direction sought with a large enough effect; inconclusive = small, poorly fitted or top-dose-only effect, or another doubt; inactive = no such curve, though single readings can be large; an effect the other way counts as inactive or inconclusive. Unless noted, % is set by controls: 0 for no effect and ±100 for the full control effect; potency is the fitted concentration of half-maximal effect.

SMILES	Cruzain noTriton	FBPA Giardia inh	Cruzain Triton
C=CCc1cccc(C2C(C)CCC3C(=O)N4C(Cc5c([nH]c6ccccc56)C4c4cc(OC)c(OC)c(OC)c4)C(=O)N32)c1 (stereo not drawn)	x	-9%[12.9 µM]	x
NCCSCCc1ccccc1	-10%	x	2%
CN(Cc1ccc(F)cc1)S(=O)(=O)c1nnc(NC(=O)c2ccc(F)cc2)s1	16µM*	x	-3%
Cc1cccc(-c2nnc(C3CCN(S(=O)(=O)c4cccc(Cl)c4)CC3)o2)c1	1%	x	-20%
CC(C)=NO[C@@H](C)c1cc(-c2c(C)cc(C)cc2C)no1	x	1%[12.9 µM]	x
CCc1cc(=O)oc2c(C)c3c(cc12)CN(CCc1ccccc1OC)CO3	-6%	x	-5%
CCc1cc(C(=O)Nc2c(C)nn(Cc3ccc(C)cc3)c2C)no1	1%	x	-2%
CCOC(=O)N1CCN(C(=O)CSc2nc3c(cnn3-c3ccccc3)c(=O)[nH]2)CC1	3%	-1%	0%
COc1cccc(NC(=O)c2oc3ccccc3c2NC(=O)c2ccc(OC(C)C)cc2)c1	u	x	-2%
CCOC(=O)c1cc(-c2ccc(C)cc2)nn1Cc1ccccc1	-3%	x	-8%
Oc1ccc2c(c1)OCC1(O)Cc3cc(O)c(O)cc3C21 (stereo not drawn)	6%	18µM*	-2%
Cc1ccc(NC(=O)c2ccc(OC(=O)COc3cccc(Cl)c3)cc2)cc1	13µM*	0%	-2%
CCNC(=O)Oc1ccc[nH]c1=O	x	4µM*	x
O=C(O)c1ccc(CNC(=S)Nc2ccccc2)cc1	x	-9%	x
c1coc(CN2CN=C(Nc3nc4ccccc4s3)NC2)c1	13µM*	0%	u
Cc1cc(-n2c(C)cc(C(=O)CN3C(=O)NC4(CCCCC4C)C3=O)c2C)no1 (stereo not drawn)	-30%	0%	6%
Cc1c(C(=O)NC(=S)Nc2ccc(NC(=O)c3cccs3)cc2)oc2ccccc12	13µM*	-16%	-2%
CCc1ccccc1N1CC(c2nnc(NC(=O)c3ccco3)s2)CC1=O (stereo not drawn)	-9%	x	-6%
COc1ccc(/C=N/NC(N)=S)cc1OC(=O)c1cccc2ccccc12	25µM*	-1%	1%
CCOc1ccc(/C=C2\SC(=S)N(Nc3ccccc3)C2=O)cc1OC	u	-1%	6.3µM*
COc1cccc(Nc2nc(NCC3CCCO3)c3ccccc3n2)c1 (stereo not drawn)	13µM*	-8%	14µM*
COc1ccc(C(=O)c2c(N)c(-c3nc(-c4ccccc4)cs3)c3ccccn23)cc1	7.9µM*	x	-3%
CCOC(=O)c1c(NC(=O)C2c3ccccc3Oc3ccccc32)sc(C(C)=O)c1C	u	-9%	-1%
Cc1ccc(Oc2coc3cc(OCC(=O)NC4CCCCC4)ccc3c2=O)cc1	-1%	x	-1%
S=C(NCCc1ccccc1)NN=C1CCCCCC1	x	-8%	x
SMILES	Cruzain noTriton	FBPA Giardia inh	Cruzain Triton
COc1ccc(NC(=O)CSC2=Nc3ccccc3C3=NC(Cc4ccccc4)C(=O)N23)cc1Cl (stereo not drawn)	16µM*	x	-4%
O=C(Nc1nccs1)c1cn(-c2ccccc2)nc1-c1ccccc1	-7%	3%	-1%
COc1ccc(N2CCN(c3oc(Cc4cccc5ccccc45)nc3C#N)CC2)cc1	16µM*	x	3%
c1ccc(C2c3c(ccc4ccccc34)Oc3ncn4nc(-c5ccco5)nc4c32)cc1 (stereo not drawn)	3.2µM*	7%	-6%
COc1ccc(CN2COc3ccc4c(-c5ccc(OC)cc5)cc(=O)oc4c3C2)cc1	u	x	-29%
CCc1cccc(C)c1NC(=O)CCn1c(=O)c2cccn2c2ccccc21	u	x	-6%
Nc1nnnn1/N=C/c1ccccc1OCc1ccc(Cl)cc1	-28%	0%	-5%
CCCC(=O)Nc1sc(C)c(-c2ccc(C(C)CC)cc2)c1C#N (stereo not drawn)	7.9µM*	2%	9%
CS(=O)(=O)N1CCN(Cc2ccccc2C(F)(F)F)CC1	-3%	0%	1%
COc1cc(OC)c(C2CC(=O)N3CN(c4ccccc4C)CSC3=C2C#N)cc1OC (stereo not drawn)	-22%	4.5µM*	-7%
Cc1ccc(CNc2nc3ccccc3n3nnnc23)cc1	32µM*	-1%	2%
COC(=O)c1ccc(NC(=O)c2c(NCc3ccc(OC)c(OC)c3)sc3c2CCCC3)cc1	21%	x	-10%
COC(=O)c1ccc(NC(=O)CC2C(=O)N(c3cccc(OC)c3)C(=O)N2Cc2ccco2)cc1 (stereo not drawn)	-11%	x	-5%
CC1CCc2c(sc(NC(=O)COC(=O)c3ccccc3NCc3ccco3)c2C#N)C1 (stereo not drawn)	16µM*	-3%	5%
COc1cccc(C(=O)Nc2cccc(-c3nc4ncccn4c3C)c2)c1	17%	x	0%
Cc1ccc(NC2=C/C(=N/S(=O)(=O)c3cccs3)c3ccccc3C2=O)cc1C	10µM*	u	-1%
O=C(COC(=O)CCN1C(=O)/C(=C\C=C\c2ccccc2)SC1=S)Nc1ccc(Br)cc1	x	-3%	x
O=C(O)CNC(=O)[C@H]1NC(C(F)(F)F)(C(F)(F)F)OC1(C(F)(F)F)C(F)(F)F	3%	x	-2%
CCCOc1ccc(C(=O)Nc2ccc(Cl)c(-c3nc4ncccc4o3)c2)cc1	-5%	x	-1%
COc1ccc(/C=C/c2ccccc2)cc1C1C2C=CCCC2(C)C(=O)N1Cc1ccccc1 (stereo not drawn)	x	2%	x
C/C(CC/C(C)=N/O)=N/O	-2%	x	6%
O=S(=O)(Nc1ccc2oc3c(c2c1)CCCC3)c1cc(Cl)ccc1Cl	32µM*	x	-3%
CCCCn1c2ccccc2c2nnc(SCC(=O)Nc3ccc(NC(C)=O)cc3)nc21	20µM*	x	u
Cc1cc(C)cc(-n2c(SCC(N)=O)nc3c(oc4ccccc43)c2=O)c1	7%	x	-5%
CCn1cc(C(=O)N(C)c2cc(C)ccc2C)c2cc(OC)c(OC)cc2c1=O	-3%	x	-3%
SMILES	Cruzain noTriton	FBPA Giardia inh	Cruzain Triton
C=CCSc1nc2sc(-c3ccccc3)cc2c(=O)n1N	32µM*	3%	-5%
Nc1ccc(-c2nc3ccc([N+](=O)[O-])cc3[nH]2)cc1	-2%	-6%	-9%
Cc1ccc2c(CC(=O)Nc3ccc(S(=O)(=O)N4CCCC(C)C4)cc3)coc2c1 (stereo not drawn)	u	x	-8%
Nc1ncnc2c1ncn2C1CCCC1	-2%	-3%	1%
CC(C)CC(=O)Nc1cc([N+](=O)[O-])ccc1Cl	-8%	4%	2%
COc1ccc(NC(=O)c2cc3ccccn3n2)cc1	-10%	-26%	-1%
CC1=CC(C)(C)Nc2ccc(OC(=O)CN3C(=O)c4ccccc4C3=O)cc21	4%	-10%	-6%
Oc1cccc(-c2nc(-c3cccs3)c(-c3cccs3)[nH]2)c1	12%	x	-12%
O=[N+]([O-])c1ccc(CSCc2ccc(Cl)cc2)cc1	-4%	x	2%
O=C(c1ccccc1)N1CCN(Cc2c[nH]c3ccccc23)CC1	-4%	4%	-3%
